In the library only some 3.1% were active in any assay of this set; here they are far more common.
ARNT TACC3 PPI: disrupts binding between human ARNT and TACC3. inhibition, % at 9.99 µM. Q9Y6A5. AID 623870. 0.66% of 390,000 active. AlphaScreen His-ARNT PAS-B/GST-TACC3 binding, luminescence; TACC3 fragment carries E629A point mutation;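 active = mean inhibition of replicates at least 50% and at least half of replicates each reaching 50%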;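 note: 0% = complete ARNT plus TACC3 wells and 100% = ARNT alone without TACC3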
HSP90 inh: blocks HSP90-mediated luciferase refolding in reticulocyte lysate. 0.91% of 290,000 active. AID 1789. inhibition, % at 5.6 µM. Rabbit reticulocyte lysate, luciferase refolding luminescence, 3 h;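 active = inhibition above the screen-wide mean plus 3 SD, computed separately per campaign, cut at about 16% in these data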;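 note: 0% = DMSO wells and 100% = 60 µM geldanamycin wells; inhibitors lower the luminescence because luciferase stays unfolded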
HIF act: HIF pathway transcriptional activation; U2OS HRE-luciferase reporter, luminescence; normalized: DMSO 0%, desferrioxamine 100%; 0.32% of 300,000 active; AID 1910; activation, % at 7.5 µM (by protocol);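 active = mean activation of at least 10% of the iron chelator positive control signal, with at least half of replicates also reaching 10%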
HSF1 activator: increases HSF-1 driven luciferase reporter signal. NIH3T3-HGL HSF-1 luciferase reporter, MG132, 8 h; 100% = twice DMSO control signal. activation, % at 9 µM. 1.7% of 300,000 active. AID 504408;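 active = mean replicate activation of at least 50% with a set share of replicates each reaching 50%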;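 note: 0% = median of the neutral control wells and 100% = twice that signal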
HSF1 inhib: HSF1 inhibition; activity change, negative = inhibition, % at 7.5 µM (by protocol); 0.77% of 300,000 active; NIH3T3-HGL HSE-luciferase, MG132-induced, luminescence 8 h; active compounds read low;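 active = more than half of replicate wells show activity change below -50%, luminescence cut by over half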;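 note: luciferase reports HSF-1 transcriptional activity via heat shock element; 0% = median of DMSO wells and -100% = zero luminescence signal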
* marks the source's active call; other numbers are inactive results; x = no result given.

SMILES	ARNT TACC3 PPI	HSP90 inh	HIF act	HSF1 activator	HSF1 inhib
O=C(Nc1ccccc1)c1ccc(Br)o1	2	3	2	11	17
COCCCNC(=O)/C(C#N)=C/c1ccc(F)cc1	-20	-4	0	68*	18
O=S(=O)(Nc1nc2ccccc2[nH]1)c1ccccc1	0	0	0	-1	1
COc1ccccc1-c1ccc2c(c1)O[C@@H](CN(C)C(=O)c1cccnc1)[C@@H](C)CN([C@H](C)CO)S2(=O)=O	-9	x	x	x	x
COc1cccc(NC(=O)C[C@H]2CC[C@H]3[C@H](COc4ccc(NC(=O)C5CCOCC5)cc4C(=O)N3C)O2)c1	-8	x	x	x	x
OCC1(CCCc2ccccc2)CCN(C2CCSCC2)CC1	-6	-4	0	74*	23
CCCc1nc2ccccc2c(=O)n1/N=C/c1ccccc1O	57*	0	13*	20	-4
Cc1ccc(C(NC(=O)NCCCN2CCOCC2)=C(Cl)Cl)cc1F	x	2	1	69*	31
CCOC(=O)Cc1nnc(NC(=O)c2ccccc2OCC)s1	-8	6	0	2	4
COc1ccc(OC)c(NC(=O)CSc2nn3c(=O)c(C)nnc3s2)c1	69*	1	0	0	-2
NC(=O)c1nsc(C(=O)N(c2ccccc2)C(C(=O)NCC2CCCO2)c2cccs2)c1N (stereo not given)	-3	9	0	73*	41
O=C(CCN1C(=O)/C(=C/c2ccc(F)cc2)SC1=S)NCCCn1ccnc1	10	3	-1	-69	-59*
CC(=O)Cn1cnc2c(cnn2-c2ccc(C)c(C)c2)c1=O	-10	-4	-8	59*	7
CCOC(=O)CN1CCC(c2cc(-c3ccc(Cl)cc3)n[nH]2)CC1	-12	-2	-6	52*	9
Cc1noc(C)c1S(=O)(=O)Nc1ccc2c(c1)CC(=O)N([C@H](C)CO)C[C@@H](C)[C@@H](CN(C)S(=O)(=O)c1cccs1)O2	0	x	x	x	x
CC(C)C1Cc2c(C#N)c(N)n(C)c(=S)c2CO1 (stereo not given)	x	2	-2	-63	-52*
COc1ccccc1C(=O)Nc1ccc2c(c1)C(=O)N(C)C[C@@H](OC)[C@@H](C)CN[C@@H](C)CO2	-3	x	x	x	x
Cc1[nH]c2ccccc2c1C(=O)CSc1ccc(Cl)cc1	0	4	1	54*	34
C[C@H](CO)N1C[C@H](C)[C@@H](CN(C)CC2CC2)Oc2cc(C#CC(C)(C)O)ccc2S1(=O)=O	3	x	x	x	x
COc1cc(/C=C/C(=O)c2ccc(C)c([N+](=O)[O-])c2)cc(OC)c1O	-9	-3	1	128*	70
CO[C@H]1CN(C)C(=O)c2ccc(NC(C)=O)cc2OC[C@H](C)N(Cc2ccccc2F)C[C@H]1C	3	x	x	x	x
CSc1nc(C)cc(OCC(=O)N/N=C/c2ccccc2O)n1	49*	5	3	-16	6
OCCNCc1c(OCc2ccc(Cl)cc2)ccc2ccccc12	5	4	2	62*	26
C/C(=N\OCC(=O)Nn1c(=O)[nH]c2ccccc2c1=O)c1cccs1	-9	-1	1	-68	-58*
O=C(Nc1ccc2oc(-c3ccncc3)nc2c1)c1ccco1	-5	-5	1	20	3
Fc1ccc(CSc2nc3ccccc3[nH]2)cc1	-23	1	2	61*	28
O=C(CC1Sc2ccccc2NC1=O)c1ccc(Br)cc1 (stereo not given)	1	-5	3	70*	32
COc1ccc(OC)c(NC(=O)c2nc(S(=O)(=O)Cc3ccccc3)ncc2Cl)c1	-10	1	-6	-95	-94*
